Laboratory results: PubChem BioAssay (Tox21)
Inconclusive results are not listed. Calls of active or inactive are those of the source. Unless noted, calls come from the whole dose curve; as a rule, active = well fitted curve in the direction sought with a large enough effect in the repeat runs; inconclusive = weak or mixed curves; inactive = no such curve, though single readings can be large; an effect the other way counts as inactive or inconclusive.

Assays:
[1] = qHTS assay for small molecule agonists of the p53 signaling pathway (AID 651631; calls by dose curve; note: nearly all actives have a fitted effect of over 15% in size)
Method in brief: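 Testing took place in human colorectal HCT-116 cells with stable p53RE-driven beta-lactamase. After 16 h of compound exposure at 37 °C, a FRET substrate was added and fluorescence recorded 2 h later.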

[2] = qHTS assay for small molecules that induce genotoxicity in human embryonic kidney cells expressing luciferase-tagged ATAD5 (AID 651632); note: nearly all actives have a fitted effect of over 15% in size
Method in brief: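 Reporter cells (HEK293T) express luciferase-tagged ATAD5, a protein that accumulates after DNA damage. Treat 16 hr at 37C/5% CO2, add Amplite, wait 30 min at RT, and read luminescence.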

[3] = qHTS assay for small molecule agonists of the p53 signaling pathway - cell viability (AID 651633; calls by dose curve; note: series mostly up to about 83 µM; nearly all actives have a fitted effect of over 30% in size)
Method in brief: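 p53RE-bla cells were treated with compound for 16 hours at 37 C. Cytotoxicity was then measured as CellTiter-Glo luminescence after 30 min at room temperature.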

[4] = qHTS assay for small molecules that induce genotoxicity in human embryonic kidney cells expressing luciferase-tagged ATAD5 - cell viability (AID 651634; calls by dose curve; note: nearly all actives have a fitted effect of over 25% in size)
Method in brief: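 Seeding of 2,000 HEK293T ATAD5-luciferase cells per well preceded pin-tool compound transfer. Plates sat 15.5 hr at 37C under 5% CO2, then fluorescence was read after 30 min with CellTiter-Fluor.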

[5] = qHTS assay for small molecule disruptors of the mitochondrial membrane potential - cell viability (AID 720634; calls by dose curve;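 note: human HepG2 liver cancer cells; series mostly up to about 83 µM; nearly all actives have a fitted effect of over 20% in size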)
Method in brief: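 Measuring cytotoxicity alongside mitochondrial potential, the screen quantified ATP by luminescence in HepG2 cells after 1 hr compound incubation and a 30 min room-temperature CellTiter-Glo step.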

[6] = qHTS assay for small molecule disruptors of the mitochondrial membrane potential (AID 720635)
Method in brief: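 HepG2 cells exposed to compound 1 hr at 37C, then Mito-MPS dye 30 min. Ratio read of aggregate (540/590 nm) versus monomer (490/535 nm) fluorescence.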

[7] = qHTS assay to test for compound auto fluorescence at 590 nm (red) in HepG2 cells (AID 720674)
Method in brief: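 HepG2 cells, 2,000 per well in MEM with 10% FBS, attached overnight at 37 C, then got 23 nL compound or DMSO. After 1 hr at 37 C, 5% CO2, red fluorescence was read at 540/590 nm against Rose Bengal sodium as reference.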

[8] = qHTS assay to test for compound auto fluorescence at 535 nm (green) in HepG2 cells (AID 720675)
[9] = qHTS assay to test for compound auto fluorescence at 590 nm (red) in HEK293 cells (AID 720679)
Method in brief: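 Red channel, Ex/Em 540/590nm; signal expressed as equivalency to Rose Bengal sodium. HEK293, 2,000 cells/well, 10% dialyzed FBS; 23 nL compound pinned after 4-5 hr attachment; overnight 37C/5% CO2 before reading.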

[10] = qHTS assay to test for compound auto fluorescence at 535 nm (green) in HEK293 cells (AID 720680)
[11] = qHTS assay to test for compound auto fluorescence at 460 nm (blue) in HEK293 cell free culture (AID 720681)
Method in brief: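 Compounds were added to cell-free DMEM with 10% FBS and fluorescence read directly. The blue channel used 405 nm excitation and 460 nm emission, with triamterene as the reference fluorophore.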

[12] = qHTS assay to test for compound auto fluorescence at 535 nm (green) in HEK293 cell free culture (AID 720682)
Method in brief: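 DMEM + 10% FBS, cell-free; cpd or DMSO pinned in; Ex485/Em535 read; output as fluorescein-equivalent signal.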

[13] = qHTS assay to test for compound auto fluorescence at 590 nm (red) in HEK293 cell free culture (AID 720683)
Method in brief: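 Cell-free wells of DMEM with 10% FBS received compound, and intrinsic fluorescence was read at excitation/emission 540/590 nm. Values expressed as equivalence to Rose Bengal sodium.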

[14] = qHTS assay to test for compound auto fluorescence at 590 nm (red) in HepG2 cell free culture (AID 720684)
Method in brief: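 Compound was pinned into wells holding MEM with 10% FBS and no cells, and red fluorescence was read at Ex/Em 540/590 nm. Signal is expressed as auto fluorescence equivalency relative to Rose Bengal sodium.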

[15] = qHTS assay to test for compound auto fluorescence at 535 nm (green) in HepG2 cell free culture (AID 720686)
[16] = qHTS assay to test for compound auto fluorescence at 460 nm (blue) in HepG2 cells (AID 720687)
Method in brief: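 HepG2 cells in MEM with 10% FBS, attached overnight at 37 C, were exposed to compound or DMSO for 1 hr at 37 C, 5% CO2. Blue fluorescence was read at 405/460 nm, with triamterene as reference fluorophore.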

[17] = biological target: Glucocorticoid receptor (Homo sapiens) (UniProt P04150); assay: qHTS assay to identify small molecule agonists of the glucocorticoid receptor (GR) signaling pathway (AID 720691; active = well fitted activation curve with a large enough effect in the signal ratio in the repeat runs, not every such curve was filed as active; the % refers to the signal ratio)
Chain of Glucocorticoid receptor (Homo sapiens) (P04150 whole entry, looked up): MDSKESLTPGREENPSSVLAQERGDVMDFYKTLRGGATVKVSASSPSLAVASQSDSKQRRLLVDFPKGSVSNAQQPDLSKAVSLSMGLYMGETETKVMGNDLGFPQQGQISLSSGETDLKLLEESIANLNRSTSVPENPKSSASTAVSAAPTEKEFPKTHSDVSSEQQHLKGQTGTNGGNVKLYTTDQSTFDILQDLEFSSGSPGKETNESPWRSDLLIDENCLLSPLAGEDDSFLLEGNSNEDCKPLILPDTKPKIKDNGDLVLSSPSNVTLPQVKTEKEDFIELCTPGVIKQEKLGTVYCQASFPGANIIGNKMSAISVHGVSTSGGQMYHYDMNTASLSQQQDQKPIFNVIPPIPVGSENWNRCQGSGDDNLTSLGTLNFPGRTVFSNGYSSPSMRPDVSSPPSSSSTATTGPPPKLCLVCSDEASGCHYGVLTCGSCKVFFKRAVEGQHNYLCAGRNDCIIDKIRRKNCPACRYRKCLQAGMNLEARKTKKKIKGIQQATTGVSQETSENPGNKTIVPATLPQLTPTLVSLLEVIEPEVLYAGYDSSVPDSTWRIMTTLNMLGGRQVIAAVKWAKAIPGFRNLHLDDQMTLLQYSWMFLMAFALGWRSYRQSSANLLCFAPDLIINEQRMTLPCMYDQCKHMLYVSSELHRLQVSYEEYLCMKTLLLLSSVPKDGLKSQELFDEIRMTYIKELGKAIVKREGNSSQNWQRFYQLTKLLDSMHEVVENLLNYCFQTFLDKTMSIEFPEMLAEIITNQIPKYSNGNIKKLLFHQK
Method in brief: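 Reporter read-out: fluorescence intensity following 2 h room-temperature LiveBLAzer B/G FRET substrate loading. Prior step: GR-bla HeLa cells held 4 h, then treated 18 h at 37 C.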

[18] = biological target: Glucocorticoid receptor (Homo sapiens) (UniProt P04150); assay: qHTS assay to identify small molecule antagonists of the glucocorticoid receptor (GR) signaling pathway (AID 720692; active = well fitted inhibition curve with a large enough effect in the signal ratio in the repeat runs, not every such curve was filed as active; the % refers to the signal ratio)
Method in brief: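 Dexamethasone (5 nM final) stimulated a stably integrated GRE-beta-lactamase reporter in HeLa cells during 18 h co-incubation with compounds; signal was quantified as fluorescence intensity of B/G FRET substrate after 2 h.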

[19] = qHTS assay to test for compound auto fluorescence at 460 nm (blue) in HEK293 cells (AID 720678)
Method in brief: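 Blue read-out at excitation 405 nm and emission 460 nm follows overnight compound exposure of HEK293 cells at 37C in 5% CO2. Activity is given as auto fluorescence equivalency to triamterene.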

[20] = qHTS assay to test for compound auto fluorescence at 460 nm (blue) in HepG2 cell free culture (AID 720685)
Method in brief: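 Compound (23 nL) or DMSO pinned into cell-free MEM with 10% FBS; blue fluorescence read at 405/460 nm excitation/emission, expressed as auto-fluorescence equivalency to triamterene.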
% is set by controls: 0 for no effect and ±100 for the full control effect.

CCOC(=O)CC#N
inactive: outcome [1] | outcome [2] | outcome [3] | Potency [4] | outcome [5] | Potency [6] | outcome [7] | outcome [8] | outcome [9] | outcome [10] | outcome [11] | outcome [12] | outcome [13] | outcome [14] | outcome [15] | outcome [16] | Potency [17] | outcome [18]

CCN1CN(CC)CN(CC)C1
inactive: outcome [1] | outcome [2] | outcome [3] | Potency [4] | outcome [5] | Potency [6] | outcome [7] | outcome [8] | outcome [9] | outcome [10] | outcome [11] | outcome [12] | outcome [13] | outcome [14] | outcome [15] | outcome [16] | Potency [17] | outcome [18]

BrC/C=C/CBr
inactive: outcome [1] | outcome [2] | outcome [3] | Potency [4] | outcome [5] | fluorescence, relative to Rose Bengal [7] -0.458% [at 18.6 µM] | fluorescence, % of fluorescein control [8] -0.0535% [at 18.6 µM] | fluorescence, % of triamterene [19] 0.0974% [at 18.6 µM] | fluorescence, % of fluorescent control [9] 0.0091% [at 18.6 µM] | fluorescence, % of fluorescein [10] 0.0238% [at 18.6 µM] | fluorescence, % of fluorescent control [11] -0.0065% [at 18.6 µM] | activity change [12] 0.0973% [at 18.6 µM] | fluorescence, % of fluorescent control [13] -0.0344% [at 18.6 µM] | fluorescence, % of Rose Bengal [14] 0.0351% [at 18.6 µM] | fluorescence, % of fluorescent control [20] -0.08% [at 18.6 µM] | fluorescence, % of fluorescein control [15] -0.0214% [at 18.6 µM] | fluorescence, % of fluorescent control [16] 0.058% [at 18.6 µM]

CCOC(=O)CC(CC(=O)OCC)(OC(C)=O)C(=O)OCC
inactive: outcome [1] | outcome [2] | outcome [3] | Potency [4] | outcome [5] | outcome [7] | outcome [8] | outcome [19] | outcome [9] | outcome [10] | outcome [11] | outcome [12] | outcome [13] | outcome [14] | outcome [20] | outcome [15] | outcome [16]

CCOC(=O)OCC/C(SC(=O)OCC)=C(\C)N(C=O)Cc1cnc(C)nc1N
inactive: outcome [1] | outcome [2] | outcome [3] | Potency [4] | outcome [5] | Potency [6] | outcome [7] | outcome [8] | outcome [19] | outcome [9] | outcome [10] | outcome [11] | outcome [12] | outcome [13] | outcome [14] | outcome [20] | outcome [15] | outcome [16] | Potency [17] | outcome [18]

COc1cc2c3cc1Oc1cc(ccc1O)C[C@@H]1c4c(cc(OC)c(O)c4Oc4ccc(cc4)C[C@@H]3N(C)CC2)CC[N+]1(C)C
inactive: outcome [1] | outcome [2] | outcome [3] | Potency [4] | outcome [5] | outcome [7] | outcome [8] | outcome [19] | outcome [9] | outcome [10] | outcome [11] | outcome [12] | outcome [13] | outcome [14] | outcome [20] | outcome [15] | outcome [16]

NS(=O)(=O)c1cc2c(cc1Cl)NC(CC1CCCC1)NS2(=O)=O (stereo unspecified)
inactive: outcome [1] | outcome [2] | outcome [3] | Potency [4] | outcome [5] | Potency [6] | fluorescence, relative to Rose Bengal [7] -0.14% [at 18.6 µM] | fluorescence, % of fluorescein control [8] -0.0768% [at 18.6 µM] | fluorescence, % of triamterene [19] -0.024% [at 18.6 µM] | fluorescence, % of fluorescent control [9] -0.246% [at 18.6 µM] | fluorescence, % of fluorescein [10] 0.0502% [at 18.6 µM] | fluorescence, % of fluorescent control [11] -0.0459% [at 18.6 µM] | activity change [12] 0.104% [at 18.6 µM] | fluorescence, % of fluorescent control [13] -0.0938% [at 18.6 µM] | fluorescence, % of Rose Bengal [14] 0.409% [at 18.6 µM] | fluorescence, % of fluorescein control [15] -0.0012% [at 18.6 µM] | fluorescence, % of fluorescent control [16] 0.11% [at 18.6 µM] | Potency [17] | outcome [18]

CCCCCCCC/C=C\CCCCCCCC(=O)OC[C@@H](O)[C@H]1OC[C@H](O)[C@H]1O
inactive: outcome [1] | outcome [2] | outcome [3] | Potency [4] | outcome [5] | Potency [6] | outcome [7] | outcome [9] | outcome [10] | outcome [11] | outcome [12] | outcome [13] | outcome [14] | outcome [15] | outcome [16] | Potency [17] | outcome [18]

CC(=O)OCCCc1ccccc1
inactive: outcome [1] | outcome [2] | outcome [3] | Potency [4] | outcome [5] | Potency [6] | outcome [7] | outcome [8] | outcome [19] | outcome [9] | outcome [11] | outcome [12] | outcome [13] | outcome [14] | outcome [20] | outcome [15] | outcome [16]

CNC(=O)NC
inactive: outcome [1] | outcome [2] | outcome [3] | Potency [4] | outcome [5] | Potency [6] | outcome [7] | outcome [19] | outcome [9] | outcome [10] | outcome [11] | outcome [12] | outcome [13] | outcome [14] | outcome [20] | outcome [15] | outcome [16] | Potency [17]

C1CCN2C[C@@H]3C[C@@H](CN4CCCC[C@@H]34)[C@H]2C1
inactive: outcome [1] | outcome [2] | outcome [3] | Potency [4] | outcome [5] | Potency [6] | fluorescence, relative to Rose Bengal [7] 0.0708% [at 18.6 µM] | fluorescence, % of fluorescein control [8] -0.0003% [at 18.6 µM] | fluorescence, % of triamterene [19] 0.214% [at 18.6 µM] | fluorescence, % of fluorescent control [9] -0.036% [at 18.6 µM] | fluorescence, % of fluorescein [10] -0.0731% [at 18.6 µM] | fluorescence, % of fluorescent control [11] 0.0698% [at 18.6 µM] | activity change [12] -0.022% [at 18.6 µM] | fluorescence, % of fluorescent control [13] 0.165% [at 18.6 µM] | fluorescence, % of Rose Bengal [14] -0.0423% [at 18.6 µM] | fluorescence, % of fluorescent control [20] 0.101% [at 18.6 µM] | fluorescence, % of fluorescent control [16] -0.0841% [at 18.6 µM] | Potency [17] | outcome [18]

CCCCCCCCCCC
inactive: outcome [1] | outcome [2] | outcome [3] | Potency [4] | outcome [5] | Potency [6] | outcome [7] | outcome [8] | outcome [19] | outcome [9] | outcome [10] | outcome [11] | outcome [12] | outcome [13] | outcome [14] | outcome [15] | outcome [16] | Potency [17] | outcome [18]
